Active and inactive are the calls of the source. Calls follow the shape of the full dose curve.

Among the data in PubChem BioAssay (NCATS) are activity, Potency and activity change, negative = inhibition values, retold here.

Experiment in all cases: Confirmatory Screen for Target Class Profiling of Small Molecule Inhibitors of Methyltransferases (AID 1745852); as to activity change, negative = inhibition: % is scaled to controls: 0 for no effect and ±100 for the full control effect
Test [1] concerns the target Catechol O-methyltransferase (Homo sapiens) (UniProt P21964). The note with it: MTase-Glo luminescence, SAH detection, recombinant enzyme; measured here: COMT max response; stronger effect = lower value.
For test [2], the target named is Guanidinoacetate N-methyltransferase (Homo sapiens) (UniProt Q14353). The following applies: MTase-Glo luminescence, SAH detection, recombinant enzyme; activity change, negative = inhibition: at 57.3 µM (top of the series) unless noted; series mostly up to 57.3 µM.
Test [3] deals with Nicotinamide N-methyltransferase (Homo sapiens) (UniProt P40261). The note with it: MTase-Glo luminescence, SAH detection, recombinant enzyme; measured here: NNMT max response; stronger effect = lower value.
Sequence of Nicotinamide N-methyltransferase (Homo sapiens) (P40261 whole entry, looked up): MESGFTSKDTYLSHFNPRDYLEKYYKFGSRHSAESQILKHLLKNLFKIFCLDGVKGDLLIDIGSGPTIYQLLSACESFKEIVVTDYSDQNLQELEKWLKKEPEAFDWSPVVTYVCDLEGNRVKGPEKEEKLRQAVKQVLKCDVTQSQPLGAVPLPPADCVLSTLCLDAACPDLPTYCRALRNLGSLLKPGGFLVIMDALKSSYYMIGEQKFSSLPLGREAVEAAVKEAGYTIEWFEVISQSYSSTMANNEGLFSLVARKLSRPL
The target of test [4] is Phenylethanolamine N-methyltransferase (Homo sapiens) (UniProt P11086). The note with it: MTase-Glo luminescence, SAH detection, recombinant enzyme; measured here: PNMT max response; stronger effect = lower value.
Sequence of Phenylethanolamine N-methyltransferase (Homo sapiens) (P11086 whole entry, looked up): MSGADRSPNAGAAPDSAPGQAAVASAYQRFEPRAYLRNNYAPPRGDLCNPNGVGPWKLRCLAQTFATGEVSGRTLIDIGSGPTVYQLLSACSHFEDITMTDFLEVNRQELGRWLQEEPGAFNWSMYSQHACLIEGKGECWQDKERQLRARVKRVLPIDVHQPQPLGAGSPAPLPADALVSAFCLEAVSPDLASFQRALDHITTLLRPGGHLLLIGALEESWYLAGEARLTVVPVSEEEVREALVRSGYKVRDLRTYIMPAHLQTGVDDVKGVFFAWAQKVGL
Potency is read from the fitted curve at half-maximal effect.

Sequence of Catechol O-methyltransferase (Homo sapiens) (P21964 whole entry, looked up): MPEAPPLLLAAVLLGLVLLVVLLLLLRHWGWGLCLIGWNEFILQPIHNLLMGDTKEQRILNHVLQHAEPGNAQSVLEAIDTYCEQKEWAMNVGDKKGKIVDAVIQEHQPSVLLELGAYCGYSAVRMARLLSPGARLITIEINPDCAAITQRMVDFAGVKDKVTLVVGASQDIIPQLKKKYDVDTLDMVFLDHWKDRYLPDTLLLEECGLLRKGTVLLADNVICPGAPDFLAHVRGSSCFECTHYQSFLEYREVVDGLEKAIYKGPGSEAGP

`COc1cccc([C@H]2Nc3ccc(S(=O)(=O)Nc4ccc(C)cc4C)cc3[C@H]3C=CC[C@H]32)c1`: the activity is -17.4% in test [1], -21.2% in test [3] and -27.1% in test [4]. Also, the Potency in test [2] is 27.1 µM (active).
For the compound `CC(C)CCn1c(=O)c2ccccc2n2c(CCC(=O)N3CCN(c4ccccc4F)CC3)nnc12`, the activity in test [1] is 1.06%; in test [3] it was -60.1%; in test [4], -4.6%. In test [2], the activity change, negative = inhibition was 0%.
For `COc1cccc(NC(=O)Cn2c(=O)oc3cc(S(=O)(=O)N4CC(C)CC(C)C4)ccc32)c1` (stereo not given), in that order: 3.17%, -1.21%, -70.5% and 0%.
For `O=C(NCc1ccc(Cl)cc1)c1ccc2c(=O)nc3c(-c4ccccc4F)n[nH]n3c2c1`, in that order: -4.08%, -14.9%, -19.4% and -1.1%.
Turning to `COCCCNC(=O)c1cnc2n[nH]c(-c3ccccc3)c2n1`, the activity in test [1] is -62.1%; in test [3], -64.3%; in test [4] it was -75.1%. Also, the Potency in test [2] is 39.3 µM (active).
Turning to `CCCC1c2cccn2CCN1C(=O)Nc1cccc(C(F)(F)F)c1` (stereo not given), the values for the activity in test [1], in test [3] and in test [4] were -5.53%, -7.32% and -5.65%, respectively. Further, in test [2], the activity change, negative = inhibition was -0.7%.
For `O=C(c1cc(-c2ccccc2)n[nH]1)N1CCc2c(nc(-c3ccccc3)[nH]c2=O)C1`, in that order: 4.33%, 3.92%, 5.63% and 7.17%.
For `O=C(CCCc1nnc2n3nc(-c4ccccc4)nc3c3ccccc3n12)N1CCC(N2CCCCC2)CC1`, in that order: -14.2%, -20.9%, -10.5% and -7.55%.
For `Cn1cc2c3c(cccc31)CN(C(=O)c1ccccc1F)CC2`, the figures for the activity in test [1], in test [3] and in test [4] were -1.46%, -50.7% and -0.857%, respectively. In test [2], the activity change, negative = inhibition is 8.53%.
Turning to `c1ccc(Cn2cc(CN3CCN(c4ccncc4)CC3)c(-c3cc4ccccc4o3)n2)cc1`, the activity in test [1] is 5.39%; in test [3] it was 1.15%; in test [4], 6.65%. Moreover, the activity change, negative = inhibition in test [2] came to 12.1%.
`O=c1c2ccccc2n2c(-c3cc(Cl)ccc3O)nnc2n1Cc1ccc(F)cc1`: the figures for the activity in test [1], in test [3] and in test [4] were -12.1%, -13.1% and -27.8%, respectively. Moreover, the Potency in test [2] is 27.1 µM (active).
On to `COC(=O)c1nc(NC(=O)Cn2nc3c(cc2=O)CCCC3)sc1C(C)C`, for which the activity in test [1] is -1.05%; in test [3], -8.15%; in test [4], 2.23%. The activity change, negative = inhibition in test [2] stood at 0.9%.
In the same order, the values of `COc1ccc(OC)c(CN2CCNc3cc(-c4ccnc(C)c4)ncc3C2)c1` are 6.21%, -5.07%, 4.8% and 6.12% [at 85.7 µM].
In the same order, the values of `Cc1ccc(Cn2c(=O)c3ccccc3n3c(CCC(=O)NCCCN4CCN(C)CC4)nnc23)cc1` are -2.75%, -12.5%, 3.42% and -1.36%.
In the case of `Cn1c(=O)n(C)c2cc(S(=O)(=O)Nc3cc4c(cc3NCc3ccccc3)n(C)c(=O)n4C)ccc21`, the activity was -26% in test [1], -35.1% in test [3] and -25.2% in test [4]. Moreover, the Potency in test [2] was 21.5 µM (active).
As to `CCC1Oc2ccc(NS(=O)(=O)c3ccc(Cl)cc3)cc2CN(Cc2ccc(F)cc2)C1=O` (stereo not given), the activity was -6.43% in test [1], -24.1% in test [3] and -6.42% in test [4]. The activity change, negative = inhibition in test [2] was -14.3%.
For `CC1(C(=O)NC2CCCCCC2)Cn2c(c(-n3cccc3)c3ccccc32)C(=O)N1CC1CCCO1` (stereo not given), in that order: 4.7%, -46.9%, 0% and 0.126%.
For `O=C(Nc1ccc2ncnc(N3CCCCC3)c2c1)c1cc(F)ccc1F`, the activity is -70.5% in test [1], -79.2% in test [3] and -80.3% in test [4]. Besides, the Potency in test [2] was 21.5 µM (active).
Turning to `CC(C)c1nccn1CCCNC(=O)c1ccc(-c2cccc(F)c2)nc1`, the activity is 4.81% in test [1], 9.65% in test [3] and -0.0651% in test [4]. In addition, the activity change, negative = inhibition in test [2] was determined as 3.97%.
In the case of `O=C(Nc1ccc2ncnc(N3CCCCC3)c2c1)C1CCCCC1`, the figures for the activity in test [1], in test [3] and in test [4] were -75.6%, -81.1% and -86.5%, respectively. Moreover, the Potency in test [2] was 19.2 µM (active).
Take `O=C(c1ccc(C(F)(F)F)cc1)N1CCCC(C(=O)N2CCC(c3nc4ccncc4[nH]3)CC2)C1` (stereo not given): the activity in test [1] is 9.15%; in test [3] it was -28.9%; in test [4], 9.23%. For the same compound, in test [2], the activity change, negative = inhibition was found to be 6.72%.
With `CCN(CC)CCCNC(=O)CCc1nnc2n(CCc3ccccc3)c(=O)c3ccccc3n12`, the activity in test [1] was -3.69%; in test [3], -11.7%; in test [4], 2.52%. Further, in test [2], the activity change, negative = inhibition was -1.16%.
For `Cc1ccc2nc(CN(C)C(=O)C3CCC(=O)N(C4CCCCCC4)C3)[nH]c2c1` (stereo not given), in that order: -3.1%, -9.1%, -9.49% and -4.65%.
For `CCCC1=Nc2cc(C(=O)NCCCN3CCCCC3CC)ccc2Sc2ccc(C)cc21` (stereo not given), in that order: -2.37%, -7.02%, 1.37% and 6.53%.
In the case of `COc1ccc(-c2nnn3c2nc(N2CCOCC2)c2ccccc23)cc1`, the activity in test [1] was -38.9%; in test [3] it was -27.8%; in test [4], -35.3%. The Potency in test [2] is 19.2 µM (active).
For `CC1(C(=O)NC2CCCCCC2)Cn2c(cc3occc32)C(=O)N1Cc1ccc2c(c1)OCO2` (stereo not given), in that order: -5.04%, -18%, -10.8% and “inactive”.
For the compound `CN1CCC(N2CC[C@H](c3nc4ccccc4[nH]3)C2)CC1`, the values for the activity in test [1], in test [3] and in test [4] were -6.53%, -26.5% and -6.23%, respectively. The activity change, negative = inhibition in test [2] was -8.47% [at 114 µM].
In the same order, the values of `COC(=O)c1ccc(C)c2c1C1C=CCC1[C@@H](c1ccc(C(=O)O)cc1)N2` (stereo not given in full) are -11.4%, -8.29%, -3.22% and -1.6%.
As for `O=C(NCc1ccc(Cl)cc1)c1ccc2c(=O)[nH]c3c(C(=O)NC4CCCC4)sc(=S)n3c2c1`, the activity in test [1] is -32.6%; in test [3] it was -79.2%; in test [4] it was -80.2%. Further, the Potency in test [2] was 42.9 µM (active).
In the case of `Cc1ccc(S(=O)(=O)c2nnn3c2nc(N2CCC(N4CCCCC4)CC2)c2ccccc23)cc1C`, the activity in test [1] was -1.85%; in test [3] it was -9.07%; in test [4], -3.83%. Further, in test [2], the activity change, negative = inhibition is 0%.
